Compound activity deposited in PubChem by National Center for Advancing Translational Sciences (NCATS).
POLK inh = inhibitors of human DNA polymerase kappa; actives 0.53% (n = 400,000); purified Pol kappa, fluorescent DNA synthesis assay, 10 min; Q9UBT6; Potency, µM (doses to about 107 µM), without a hit: top-dose activity, negative = inhibition, actives largely listed as inhibitors; further: on the % scale 0 is the no-effect control and ±100 the full control effect
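Kinetic fluorescence readout at 0 and 10 min followed reaction start with substrate at 50 nM final. Beforehand, enzyme (10 nM Pol kappa) stood 15 min with compound at room temperature; buffer-only wells were negative controls.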
Pol eta inh = DNA polymerase eta (human) inhibition. Q9Y253. recombinant Pol eta, fluorescent DNA replication assay. Potency, µM (series often up to 114 µM), for inactives: at the top dose activity change, negative = inhibition, actives largely listed as inhibitors. actives 1.2% (n = 390,000). AID 588591; further: on the % scale 0 is the no-effect control and ±100 the full control effect
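Fluorescent replication assay: 50 nM final substrate added after a 15 min room-temperature compound preincubation with 10 nM enzyme. Signal taken at 0 min and again at 10 min.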
APEX1 inh = inhibitors of human APE1 endonuclease; actives 0.35% (n = 350,000); P27695; Potency, µM (titrated, usually from 65.8 µM), for inactives: at the top dose activity change, negative = inhibition, hits mostly inhibitors; AID 2517; recombinant APE1, TAMRA/BHQ-2 abasic DNA cleavage fluorescence;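 further: plate controls were vehicle for no effect and reference inhibitor for full effect; nearly all actives have a fitted effect of over 55% in size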
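Activity was derived from the fluorescence gain between first and third kinetic reads (60 s intervals, ex 525/em 598 nm) after 50 nM THF-abasic TAMRA/BHQ-2 duplex was added to 0.75 nM APE1 preincubated 15 min with compound.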
GLS inh = glutaminase GLS (human) inhibition; actives 0.21% (n = 410,000); Potency, µM (top dose mostly 45.5 µM), for the others: top-dose activity change, negative = inhibition, hits mostly inhibitors; O94925; GLS enzymatic activity, qHTS titration; further: on the % scale 0 is the no-effect control and ±100 the full control effect
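Compounds were pin-transferred onto hKGA, after which L-glutamine (1 mM solution) and a detection mix of glutamate oxidase, HRP and Amplex Red were added. Initial and 30 min RT fluorescence reads were collected.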
Pol iota inh = inhibitors of human DNA polymerase iota | Q9UNA4 | Pol iota fluorescent replication assay, 10 min | Potency, µM (doses to about 115 µM), for inactives: top-dose activity, negative = inhibition, usual class: inhibitors | actives 1% (n = 390,000) | AID 588590
Target sequence (Q9UNA4 whole entry, looked up): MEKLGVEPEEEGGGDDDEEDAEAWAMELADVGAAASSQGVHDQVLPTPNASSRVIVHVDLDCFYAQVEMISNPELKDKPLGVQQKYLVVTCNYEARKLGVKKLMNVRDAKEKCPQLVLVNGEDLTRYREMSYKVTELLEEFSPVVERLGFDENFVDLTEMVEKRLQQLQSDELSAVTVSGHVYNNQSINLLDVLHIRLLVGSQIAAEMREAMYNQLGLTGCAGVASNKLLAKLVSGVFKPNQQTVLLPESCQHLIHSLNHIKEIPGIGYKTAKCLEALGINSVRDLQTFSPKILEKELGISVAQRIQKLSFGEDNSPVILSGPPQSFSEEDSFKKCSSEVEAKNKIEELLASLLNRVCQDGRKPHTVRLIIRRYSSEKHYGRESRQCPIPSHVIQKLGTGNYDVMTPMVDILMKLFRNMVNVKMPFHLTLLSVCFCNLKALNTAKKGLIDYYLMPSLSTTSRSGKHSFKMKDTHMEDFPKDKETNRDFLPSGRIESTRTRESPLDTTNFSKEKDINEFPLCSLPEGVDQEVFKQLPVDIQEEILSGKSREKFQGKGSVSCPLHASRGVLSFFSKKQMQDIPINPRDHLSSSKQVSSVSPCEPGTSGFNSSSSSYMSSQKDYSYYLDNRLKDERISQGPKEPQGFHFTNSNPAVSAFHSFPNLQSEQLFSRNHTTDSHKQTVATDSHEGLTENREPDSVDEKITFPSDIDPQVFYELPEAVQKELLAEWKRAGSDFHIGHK
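Fluorescent replication assay read twice, at 0 min and 10 min after adding 50 nM (final) substrate. Enzyme (10 nM) and compounds were first incubated 15 min at room temperature; enzyme-free buffer wells were negative controls.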
POLB inh = blocks human DNA polymerase beta activity; P06746; Pol beta primer extension/strand displacement, fluorescence kinetic; Potency, µM (doses to about 114 µM), inactives show at the top dose activity change, negative = inhibition, usual class: inhibitors; actives 1.3% (n = 340,000); further: on the % scale 0 is the no-effect control and ±100 the full control effect
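Pol beta (10 nM) was preincubated with compound for 15 min at room temperature. The reaction was then started with 50 nM substrate and read immediately and after a further 10 min at room temperature.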
Active calls of the source: *; [ ] = another dose, or the depositor's remark. An excerpt weighted towards active compounds, which were near 2.4% of everything screened. The call rests on the fitted dose curve; in most records, active means well fitted curve in the direction sought with a large enough effect; inconclusive means small, poorly fitted or top-dose-only effect, or another doubt; inactive means no such curve, though single readings can be large; an effect the other way counts as inactive or inconclusive. Potency means the concentration at half of the fitted maximal effect.

For CC(=O)c1ccccc1NS(=O)(=O)c1cccc2nonc12 the results were POLK inh 1.8%, Pol eta inh 9.8%, APEX1 inh -7.6%, GLS inh 8.8%, Pol iota inh -9.2% and POLB inh -19.5%.
For Oc1ccccc1C=Nc1cccc2ccccc12 the results were POLK inh -8.7%, Pol eta inh -19.4%, APEX1 inh -5.9%, GLS inh -10.6%, Pol iota inh 62.1% and POLB inh -1.4%.
Screening CCN(CC(=O)NCc1ccccn1)S(=O)(=O)c1ccc(OC)cc1 returned POLK inh -4.9%, Pol eta inh -4.8%, APEX1 inh 2.7%, GLS inh 5.1%, Pol iota inh -5.5% and POLB inh 39.0%.
`COc1cccc(/C=N/NC(=O)c2c(C)nc3ccc(Br)cn23)c1O` gave POLK inh -9.7%, Pol eta inh 9.0%, APEX1 inh 0.7%, GLS inh 8.6%, Pol iota inh inconclusive and POLB inh 79.4µM*.
Screening CO/N=C/c1ccc(Oc2ccc([N+](=O)[O-])cc2[N+](=O)[O-])c(OC)c1 returned POLK inh -5.2%, Pol eta inh -20.2%, APEX1 inh -3.6%, GLS inh -1.4%, Pol iota inh 5.3% and POLB inh inconclusive.
O=c1oc2ccccc2c2[nH]ccc12 was read as POLK inh -13.2%, Pol eta inh 8.0%, APEX1 inh 0.8%, GLS inh -0.7%, Pol iota inh 10.9% and POLB inh 0.5%.
For O=C(NNc1ccccc1[N+](=O)[O-])Nc1ccc(Cl)c(Cl)c1 the results were POLK inh -13.4%, Pol eta inh -15.9%, APEX1 inh 12.7%, GLS inh inconclusive, Pol iota inh 125.4% and POLB inh 4.9%.
Screening CC(C)(C)OC(=O)C[C@H]1C/C=C\C[C@H](CC(=O)N(CCO)Cc2ccccc2)C(=O)NC[C@H](c2ccccc2)OC1=O returned POLK inh 9.1%, Pol eta inh -17.0%, APEX1 inh -35.6%, GLS inh -9.4% and Pol iota inh 23.7%.
O=C(CC1C[C@H](C(=O)N2CCCCC2)[C@@]2(CCc3ccccc3)c3[nH]c4ccccc4c3CCN2C1=O)NCc1cccc(C(F)(F)F)c1 (stereo partly specified) was read as POLK inh -3.6%, Pol eta inh -19.6%, APEX1 inh 2.2%, GLS inh -2.1% and Pol iota inh 40.1%.
Screening N#C/C(=C\c1ccc(OCc2ccc(C(=O)O)cc2)cc1)C(=O)N1CCOCC1 returned POLK inh -27.9%, Pol eta inh 28.2µM*, APEX1 inh -2.3%, GLS inh -3.1%, Pol iota inh inconclusive and POLB inh 13.3%.
`NC(=S)c1c(Cl)cc(C(F)(F)F)cc1Cl` gave POLK inh -8.3%, Pol eta inh 1.8%, APEX1 inh -7.9%, GLS inh 0.7%, Pol iota inh 136.6% and POLB inh 38.6%.
For S=C(Nc1cc(Cl)cc(Cl)c1)N1CCCC1 the results were POLK inh -2.2%, Pol eta inh -3.9%, APEX1 inh -9.4%, GLS inh 6.8%, Pol iota inh -14.7% and POLB inh 35.1%.
N/C(Cc1ccc([N+](=O)[O-])cc1)=N\OC(=O)c1cccc(Br)c1 was read as POLK inh -2.8%, Pol eta inh -5.8%, APEX1 inh -1.6%, GLS inh 0.3%, Pol iota inh 17.1% and POLB inh -3.0%.
For CCN1C(=O)CC(c2ccccc2)CC1=O the results were POLK inh 6.2%, Pol eta inh 4.5%, APEX1 inh 49.0%, GLS inh 1.5% and Pol iota inh 79.4µM*.
For O=S(=O)(c1ccc2ccccc2c1)N1CCCCCC1 the results were POLK inh 4.4%, Pol eta inh -7.8%, APEX1 inh 8.2%, GLS inh -1.1%, Pol iota inh 90.3% and POLB inh -27.2%.
Screening COC(=O)Cc1cc(=O)n(-c2nc3ccccc3[nH]2)[nH]1 returned POLK inh -15.5%, Pol eta inh -14.6%, APEX1 inh -0.3%, GLS inh 16.0%, Pol iota inh -11.9% and POLB inh 79.4µM*.
O=C1C(=O)c2c(ccc3ccccc23)-c2ccccc21 was read as POLK inh -0.6%, Pol eta inh 7.94µM*, GLS inh -5.8% and Pol iota inh 54.3%.
CCC(=O)Nc1cccc(NC(C)=O)c1 was read as APEX1 inh inconclusive and POLB inh 22.4µM*.
`CC1(C)OC(=O)C(=Cc2ccc(-c3ccc(S(N)(=O)=O)cc3)o2)C(=O)O1` gave POLK inh inconclusive, Pol eta inh 50.1µM*, APEX1 inh -8.0%, GLS inh 18.4%, Pol iota inh inconclusive and POLB inh 4.3%.
NC(=O)CC[C@@H]1NC(=O)[C@H](CO)NC(=O)c2cc([N+](=O)[O-])cc(I)c2NCCC[C@@H](C(N)=O)NC(=O)[C@H](Cc2ccc(O)cc2)NC1=O was read as POLK inh -12.4%, Pol eta inh 89.1µM*, APEX1 inh inconclusive, GLS inh 15.4%, Pol iota inh inconclusive and POLB inh -0.4%.
`COc1ccc(C2=C(C)C(N3CCN(C(=O)c4ccco4)CC3)=NS2(=O)=O)cc1` gave POLK inh -34.8%, Pol eta inh -0.8%, APEX1 inh 14.9%, GLS inh -1.3%, Pol iota inh inconclusive and POLB inh 50.1µM*.
CC1S/C(=C(\C#N)C(=O)NCc2ccco2)N(Cc2ccco2)C1=O (stereo unspecified) was read as POLK inh 89.1µM*, Pol eta inh inconclusive, APEX1 inh -0.3%, GLS inh -0.3%, Pol iota inh 22.4µM* and POLB inh 25.2%.
`O=C(COC(=O)c1ccc([N+](=O)[O-])cc1)Nc1cccnc1Cl` gave POLK inh -6.7%, Pol eta inh 1.4%, GLS inh -1.3% and Pol iota inh 13.1%.
Screening O=C1/C(=C\c2ccco2)SC(=S)N1Cc1ccccc1 returned POLK inh -10.7%, Pol eta inh inconclusive, APEX1 inh inconclusive, GLS inh -2.1%, Pol iota inh -1.9% and POLB inh inconclusive.
Screening Cc1ccc(OCC(=O)Nc2ccc3c(c2)C(=O)NC3=O)cc1 returned POLK inh 4.1%, Pol eta inh -5.3%, APEX1 inh -8.6%, GLS inh -4.6%, Pol iota inh -7.5% and POLB inh 31.6µM*.
